From PubChem BioAssay
Unmarked numbers belong to inactive results. For some of these results: Results with a measured potency or affinity are listed apart. Activity calls are given as the source filed them. Unless noted, no rule for the calls is given here.

Tests used:
[1] = antimalarial activity against Dd2 strain (AID 2302;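 active = growth inhibition above 50% at the single 2 µM test dose, taken to imply half-maximal potency below 2 µM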;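 also: 0% = DMSO untreated growth and 100% = chloroquine plus artemisinin killed control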); conditions: P. falciparum Dd2 in RBCs, LDH growth readout, 72 h; at 2 µM; hits give high values
[2] = HepG2 cytotoxicity, primary screen, cytotoxicity control for P. falciparum antimalarial project, cell-based, ATP luminescence (AID 2303;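 active = inhibition above 50%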;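 also: 0% = DMSO wells and 100% = digitonin-killed cells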); conditions: HepG2 viability, 24-48 h, at 10 µM, hits give high values
[3] = biological target: L-lactate dehydrogenase (Plasmodium falciparum (isolate CDC / Honduras)) (UniProt Q27743); experiment: PfLDH activity inhibition – cell lysate, 3D7 strain, counter-screen for P. falciparum growth inhibition project (AID 2304);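 also: 0% = vehicle and 100% = reference inhibitor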; conditions: P. falciparum 3D7 crude extract, LDH APAD/NBT absorbance; at 2 µM; hits give high values
Chain of L-lactate dehydrogenase (Plasmodium falciparum (isolate CDC / Honduras)) (Q27743 whole entry, looked up): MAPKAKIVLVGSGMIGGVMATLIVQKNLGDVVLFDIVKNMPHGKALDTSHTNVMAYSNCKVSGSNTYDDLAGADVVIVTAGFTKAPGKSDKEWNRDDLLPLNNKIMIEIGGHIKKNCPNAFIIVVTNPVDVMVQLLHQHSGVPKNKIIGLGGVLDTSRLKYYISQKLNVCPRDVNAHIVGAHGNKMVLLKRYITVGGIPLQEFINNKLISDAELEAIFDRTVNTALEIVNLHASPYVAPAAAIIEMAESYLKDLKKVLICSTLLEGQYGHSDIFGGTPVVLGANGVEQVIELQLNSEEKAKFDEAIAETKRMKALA

[4] = inhibition of 3D7 malaria parasite growth – strain 3D7 (AID 2306);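 also: 0% = DMSO wells and 100% = chloroquine plus artemisinin control wells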; conditions: P. falciparum 3D7 erythrocytic growth, LDH absorbance, 72 h; at 2 µM; hits give high values
[5] = biological target: Calcium-dependent protein kinase 1 (Plasmodium falciparum (isolate 3D7)) (UniProt P62344); experiment: PfCDPK1 kinase inhibitors, biochemical, TCAMS library (AID 1159585; cut-off not given, nearly all actives have IC50 up to about 0.98 µM;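 also: inhibitors leave more ATP so luminescence rises with inhibition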); conditions: recombinant PfCDPK1, Kinase-Glo ATP depletion luminescence
Chain of Calcium-dependent protein kinase 1 (Plasmodium falciparum (isolate 3D7)) (P62344 whole entry, looked up): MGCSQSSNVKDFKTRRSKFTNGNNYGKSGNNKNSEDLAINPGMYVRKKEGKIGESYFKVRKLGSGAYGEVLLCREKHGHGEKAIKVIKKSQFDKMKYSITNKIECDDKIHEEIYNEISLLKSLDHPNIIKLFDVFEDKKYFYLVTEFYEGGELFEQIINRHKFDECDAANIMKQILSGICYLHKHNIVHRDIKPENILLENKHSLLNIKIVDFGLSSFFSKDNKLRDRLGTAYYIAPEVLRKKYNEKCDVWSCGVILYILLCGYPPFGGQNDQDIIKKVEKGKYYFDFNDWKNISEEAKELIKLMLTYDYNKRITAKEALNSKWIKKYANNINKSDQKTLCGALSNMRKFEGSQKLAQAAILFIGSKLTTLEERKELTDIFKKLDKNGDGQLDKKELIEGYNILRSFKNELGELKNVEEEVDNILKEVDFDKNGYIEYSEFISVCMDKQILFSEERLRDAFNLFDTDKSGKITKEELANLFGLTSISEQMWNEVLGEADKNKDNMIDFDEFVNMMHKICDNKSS

[6] = biological target: Plasmodium falciparum protein kinase 6 (PK6, PF3D7_1337100) (UniProt Q8IDW1); experiment: PfPK6 kinase inhibitors, biochemical, TCAMS library (AID 1159586); conditions: recombinant PfPK6, Kinase-Glo ATP depletion luminescence
Chain of Plasmodium falciparum protein kinase 6 (PK6, PF3D7_1337100) (Q8IDW1 1-305): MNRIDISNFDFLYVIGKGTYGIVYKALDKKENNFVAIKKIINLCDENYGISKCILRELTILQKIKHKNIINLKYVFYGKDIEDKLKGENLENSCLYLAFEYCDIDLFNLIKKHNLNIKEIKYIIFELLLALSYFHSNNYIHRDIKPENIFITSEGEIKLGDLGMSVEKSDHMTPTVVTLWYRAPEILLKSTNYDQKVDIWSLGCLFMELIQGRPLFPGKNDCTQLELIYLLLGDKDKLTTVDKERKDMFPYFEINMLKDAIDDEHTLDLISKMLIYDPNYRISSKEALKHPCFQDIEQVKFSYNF

[7] = biological target: Protein kinase 7 (PK7), Plasmodium falciparum 3D7 (PF3D7_0213400) (UniProt Q7YTF7); experiment: inhibition of Plasmodium PK7 catalytic activity – biochemical, TCAMS antimalarial set, Kinase-Glo luminescence (AID 1159587); conditions: recombinant PfPK7, Kinase-Glo ATP depletion luminescence
Chain of Protein kinase 7 (PK7), Plasmodium falciparum 3D7 (PF3D7_0213400) (Q7YTF7 1-343): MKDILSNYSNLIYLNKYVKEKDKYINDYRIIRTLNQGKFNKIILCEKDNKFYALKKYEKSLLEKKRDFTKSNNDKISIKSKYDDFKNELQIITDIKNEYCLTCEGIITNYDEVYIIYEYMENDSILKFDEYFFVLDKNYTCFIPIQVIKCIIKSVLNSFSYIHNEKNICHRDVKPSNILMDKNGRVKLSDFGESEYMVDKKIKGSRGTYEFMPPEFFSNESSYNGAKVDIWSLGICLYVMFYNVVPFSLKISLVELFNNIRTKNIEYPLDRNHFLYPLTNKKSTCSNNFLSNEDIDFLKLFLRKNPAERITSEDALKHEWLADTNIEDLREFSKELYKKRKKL

[8] = biological target: Calcium-dependent protein kinase 4 (Plasmodium falciparum (isolate 3D7)) (UniProt Q8IBS5); experiment: PfCDPK4 kinase inhibitors, biochemical, TCAMS library (AID 1159588; cut-off not given, nearly all actives have IC50 up to about 0.91 µM); conditions: recombinant PfCDPK4, Kinase-Glo ATP depletion luminescence
Chain of Calcium-dependent protein kinase 4 (Plasmodium falciparum (isolate 3D7)) (Q8IBS5 whole entry, looked up): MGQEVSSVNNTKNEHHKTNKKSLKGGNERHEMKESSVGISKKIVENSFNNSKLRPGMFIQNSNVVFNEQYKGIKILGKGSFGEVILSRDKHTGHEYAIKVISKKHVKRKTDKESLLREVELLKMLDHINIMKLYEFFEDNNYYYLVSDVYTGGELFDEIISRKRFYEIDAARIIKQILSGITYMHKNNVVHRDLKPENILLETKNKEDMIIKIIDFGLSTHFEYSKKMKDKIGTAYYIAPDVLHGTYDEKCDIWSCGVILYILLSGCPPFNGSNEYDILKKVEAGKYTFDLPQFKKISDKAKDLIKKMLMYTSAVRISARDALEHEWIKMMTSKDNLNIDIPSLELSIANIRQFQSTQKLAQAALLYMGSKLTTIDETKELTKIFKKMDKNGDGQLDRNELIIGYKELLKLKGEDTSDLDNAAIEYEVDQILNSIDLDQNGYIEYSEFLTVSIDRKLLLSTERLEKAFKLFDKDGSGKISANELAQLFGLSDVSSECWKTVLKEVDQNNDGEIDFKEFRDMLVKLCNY

Row | SMILES | growth inhibition [1] | inhibition [2] | inhibition [3] [%] | growth inhibition [4] | outcome [5] | outcome [6] | outcome [7] | outcome [8]
1 | NC(=O)c1c(Cl)nc2ccccc2c1Cl | -2% | 2% | -2 | 91% (active) | inactive | inactive | inactive | inactive
2 | COC(=O)c1ccc(CC(C)NCC(O)c2ccc(C(O)CNC(C)Cc3ccc(C(=O)OC)cc3)cc2)cc1 (stereo not given) | 13% | 24% | 1 | 88% (active) | inactive | inactive | inactive | inactive
3 | CCc1c(CCNCCCCCCNCCc2ccc(OC)cc2)ccc(OC)c1OC | -1% | 16% | 8 | 98% (active) | inactive | inactive | inactive | inactive
4 | COc1cc(NC(=O)c2nn(CCCN3CCC(N4CCCC4)CC3)cc2-c2ccc(Cl)c(Cl)c2)cc(OC)c1OC | 100% (active) | 76% (active) | -5 | 103% (active) | inactive | inactive | inactive | inactive
5 | CO/C(=C\C=C\c1cc2cc(Cl)c(Cl)cc2[nH]1)C(=O)NCCCN1CCCC[C@@H]1C | 83% (active) | 33% | 1 | 99% (active) | inactive | inactive | inactive | inactive
6 | Cc1ccc(N)cc1-c1nc(NC2CC(C)(C)NC(C)(C)C2)nc2c1ccc(=O)n2-c1c(F)cccc1F | 1% | 0% | -5 | 98% (active) | inactive | inactive | inactive | inactive
7 | N#Cc1cccc(C(=O)Nc2ccc(-c3cccc(CN4CCC(O)CC4)c3)cc2)c1 | 68% (active) | 33% | 7 | 100% (active) | inactive | inactive | inactive | inactive
8 | O=C(NCCN1CCCC1)N1CCCN(c2ncnc3cc(-c4ccc(F)cc4)sc23)CC1 | 19% | 5% | 5 | 81% (active) | inactive | inactive | inactive | inactive
9 | COc1ccc(CN2CCC(CNCCc3c(Cl)cccc3Cl)CC2)cc1 | 69% (active) | 45% | -11 | 98% (active) | inactive | inactive | inactive | inactive
10 | CCC(c1ccccc1)c1nn2c(-c3cccs3)nnc2s1 (stereo not given) | 95% (active) | 10% | -4 | 97% (active) | inactive | inactive | inactive | inactive
11 | CCCN(c1ccc(C(F)(F)F)cc1[N+](=O)[O-])S(=O)(=O)C(c1ccccc1)c1ccc(C(F)(F)F)cc1[N+](=O)[O-] (stereo not given) | 49% | -11% | 1 | 94% (active) | inactive | inactive | inactive | inactive
12 | CCOc1ccc2nc(C)cc(NN=Cc3cccc(C)n3)c2c1 | 73% (active) | 6% | 0 | 99% (active) | inactive | inactive | inactive | inactive
13 | CCN(CC)CCNC(=O)c1ccc(NC(=O)c2cc(-c3ccncc3)nc3ccccc23)cc1 | 2% | 1% | -3 | 97% (active) | inactive | inactive | inactive | inactive
14 | C=C(C)Cn1cc(C2CCN(CCN3CCC(CNC(=O)c4ccc(-c5ccc(C#N)cc5)cc4)CC3)CC2)c2ccccc21 | 94% (active) | 64% (active) | -3 | 99% (active) | inactive | inactive | inactive | inactive
15 | CC1CCc2sc(-c3nnc(SC(C)C(=O)N4CCCC4)o3)cc2C1 (stereo not given) | 94% (active) | 1% | 2 | 93% (active) | inactive | inactive | inactive | inactive
16 | CCNc1cc(C(=O)N[C@@H](Cc2ccccc2)[C@H](O)CNCCCc2ccc(OC)cc2)cc(N2CCCC2=O)c1 | 96% (active) | 4% | 2 | 99% (active) | inactive | inactive | inactive | inactive
17 | Nc1cc2c(C3CCN(CC4CCN(C(=O)/C=C/c5ccc(Cl)c(Cl)c5)CC4)CC3)c[nH]c2cn1 | 94% (active) | 0% | -3 | 101% (active) | inactive | inactive | inactive | inactive
18 | O=C(O[C@H]1CN[C@H](C#Cc2cc3ncnc(Nc4ccc5c(ccn5S(=O)(=O)c5cccs5)c4)c3s2)C1)N1CCOCC1 | 48% | -4% | -1 | 85% (active) | inactive | inactive | inactive | inactive

Row | SMILES | growth inhibition [1] | inhibition [2] | inhibition [3] [%] | growth inhibition [4] | outcome [5] | outcome [6] | outcome [7] | outcome [8]
19 | Cc1ccc(NC(=O)c2cccc(CN3CCCN(CC4CCCCC4)CC3)c2)cc1F | 42% | 22% | -2 | 85% (active) | inactive | inactive | inactive | inactive
20 | COc1cccc(C(=O)NC(C=Cc2ccccc2)c2cc(Cl)c3cccnc3c2O)c1 (stereo not given) | 58% (active) | 27% | -1 | 95% (active) | inactive | inactive | inactive | inactive
21 | CCCC(C)NC(=O)[C@H](Cc1ccccc1)NC(=O)c1ccc(O)c(-c2ccc(OC)cc2)c1 (stereo not given in full) | 1% | 12% | 2 | 85% (active) | inactive | inactive | inactive | inactive
22 | N#Cc1ccc(N2CCN(Cc3cccc(-c4ccc(-c5nc6ccc(C(F)(F)F)cc6[nH]5)cc4)c3)CC2)nc1 | 81% (active) | 39% | -1 | 101% (active) | inactive | inactive | inactive | inactive
23 | O=C(NC1CCCc2ccccc21)[C@@H]1CCCN1C(=O)c1ccc(O)c(-c2ccc(Cl)c(Cl)c2)c1 (stereo not given in full) | 99% (active) | -6% | -2 | 99% (active) | inactive | inactive | inactive | inactive
24 | O=C(c1ccccc1[N+](=O)[O-])N(Cc1ccccc1)c1ccccn1 | -2% | 0% | -1 | 91% (active) | inactive | inactive | inactive | inactive
25 | CN(C)CCN1CCN(Cc2ccc(-c3cccc(-c4nc5ccccc5[nH]4)c3)cc2)CC1 | 100% (active) | 25% | -7 | 102% (active) | inactive | inactive | inactive | inactive
26 | Cc1ccc(Cn2cnc3cc(C(=O)Nc4ccc(-c5cccc(CN(C)C)c5)cc4)ccc3c2=O)o1 | 39% | 22% | 4 | 99% (active) | inactive | inactive | inactive | inactive
27 | FC(F)(F)c1ccc2nc(-c3cccc(-c4cccc(CNCc5cnn(-c6ccccc6)n5)c4)c3)[nH]c2c1 | 28% | 6% | -5 | 100% (active) | inactive | inactive | inactive | inactive
28 | CC(C)NCc1ccc(-c2cccc(-c3nc4ccc(C(F)(F)F)cc4[nH]3)c2)cc1 | 100% (active) | 21% | -5 | 101% (active) | inactive | inactive | inactive | inactive
29 | CC[C@H](NC(=O)c1c(CC2CCN(CC(C)=O)CC2)c(-c2ccccc2)nc2ccccc12)c1ccccc1 | 96% (active) | 7% | 3 | 97% (active) | inactive | inactive | inactive | inactive
30 | CCC(C)c1ccc(NC(=O)C(C)c2ccc([N+](=O)[O-])cc2)cc1 (stereo not given) | 100% (active) | 14% | -3 | 101% (active) | inactive | inactive | inactive | inactive
31 | CCOC(=O)C(C)(C)Oc1ccc(CN(Cc2ccc(CC(C)C)cc2)C(=O)Nc2ccc(F)cc2F)c(OC)c1 | 96% (active) | 5% | -8 | 97% (active) | inactive | inactive | inactive | inactive
32 | O=C(Nc1ccc(-c2nc3ccccc3[nH]2)cc1)C1CCN(Cc2ccccc2)CC1 | 82% (active) | 12% | 4 | 100% (active) | inactive | inactive | inactive | inactive
33 | c1cc2nc(CCCc3nc4ccc(C5=N[C@H]6CCCC[C@H]6N5)cc4[nH]3)[nH]c2cc1C1=N[C@@H]2CCCC[C@@H]2N1 | 84% (active) | 10% | -2 | 85% (active) | inactive | inactive | inactive | inactive
34 | CC(C)(C)NS(=O)(=O)c1cc(C(=O)N2CCC(CCN3CCC(C(=O)c4ccc(F)cc4)CC3)(c3cccc(F)c3)CC2)c(Cl)cc1F | 99% (active) | -1% | 4 | 99% (active) | inactive | inactive | inactive | inactive
35 | CC(C)OCCCNC(=O)c1nc(-c2cccc(C(F)(F)F)c2)sc1C(C)C | 34% | -7% | -8 | 94% (active) | inactive | inactive | inactive | inactive
